# Most compounds without a hit are left out; they make up all but 15% or so of the library.
# RORgamma inh = ROR gamma (mouse) transcription inhibition; P51450; Drosophila S2 Gal4-RORgamma UAS-luciferase reporter, 20 h; Potency, µM (doses to about 53.6 µM), for the others: at the highest dose activity change, negative = inhibition, most hits filed as inhibitors; hit rate 5.4% among 310,000; AID 2551; further: nearly all actives have a fitted effect of over 60% in size
#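 Luciferase reporter read in Schneider cells carrying Gal4-RORγ (mouse) and UAS-Photinus luciferase; cells given compound 1 h before 700 uM copper sulfate induction, then incubated 20 h at ambient temperature.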
# TDP1 cell CPT = DT40-hTDP1 cell growth loss with CPT; AID 686979; hit rate 12% among 420,000; chicken DT40 Tdp1-/-;hTDP1 cells + 20 nM CPT, ATP luminescence, 48 h; Potency, µM (highest dose often 46.2 µM), for inactives: top-dose activity change, negative = growth inhibition, actives largely listed as inhibitors; further: nearly all actives have a fitted effect of over 55% in size
#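 Chicken DT40 Tdp1-/- cells complemented with human TDP1, 400 cells/well, exposed to compounds plus 20 nM camptothecin for at least 48 h at 37 C; viability read as ATP content by CellTiter-Glo luminescence.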
# ELG1 DNA repair = blocks ELG1-dependent DNA repair in HEK293T cells. HEK293T ELG1-luciferase reporter, luminescence, 16 h; DNA damage induced by 5-fluorouridine. Potency, µM (top dose mostly 46.1 µM), for inactives: at the highest dose activity change, negative = inhibition, actives largely listed as inhibitors. hit rate 2.3% among 330,000; further: nearly all actives have a fitted effect of over 55% in size
#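 Step one: seed 2,000 cells per well. Step two: pin-transfer compound or DMSO alongside 5-fluorouridine. Step three: incubate 16 hr, 37 °C, 5% CO2. Step four: add ONE-Glo, wait 30 min, read luminescence.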
# 12-LOX inh = ALOX12 (human) lipoxygenase inhibition; P18054; purified 12hLO, xylenol orange hydroperoxide absorbance; Potency, µM (top dose mostly 108 µM), for inactives: at the top dose activity change, negative = inhibition, most hits filed as inhibitors; hit rate 1.1% among 580,000; AID 1671190
# Target sequence (P18054 whole entry, looked up): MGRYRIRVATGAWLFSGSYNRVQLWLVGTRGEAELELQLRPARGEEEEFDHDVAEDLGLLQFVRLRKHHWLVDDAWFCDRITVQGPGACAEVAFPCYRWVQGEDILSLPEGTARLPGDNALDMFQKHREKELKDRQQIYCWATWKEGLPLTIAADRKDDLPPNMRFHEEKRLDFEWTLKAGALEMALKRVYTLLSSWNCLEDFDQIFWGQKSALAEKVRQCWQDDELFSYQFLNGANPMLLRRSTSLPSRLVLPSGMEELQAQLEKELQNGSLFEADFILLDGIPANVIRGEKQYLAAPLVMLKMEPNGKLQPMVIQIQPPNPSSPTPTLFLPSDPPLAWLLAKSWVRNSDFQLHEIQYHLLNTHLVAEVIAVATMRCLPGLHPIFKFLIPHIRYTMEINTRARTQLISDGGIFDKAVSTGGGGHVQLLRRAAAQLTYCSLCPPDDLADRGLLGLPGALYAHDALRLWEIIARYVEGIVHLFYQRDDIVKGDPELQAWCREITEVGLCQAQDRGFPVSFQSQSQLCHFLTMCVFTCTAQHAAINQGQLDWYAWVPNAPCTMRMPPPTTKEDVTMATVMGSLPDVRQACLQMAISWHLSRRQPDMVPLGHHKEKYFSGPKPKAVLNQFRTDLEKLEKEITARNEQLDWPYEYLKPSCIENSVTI
#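 Hydroperoxide product was detected by ferrous iron/xylenol orange as the 573 to 405 nm absorbance ratio. Arachidonic acid at 40 uM (final) was turned over for 30 min at room temperature by 150 nM human 12hLO, pH 7.0 Hepes buffer, after 15 min compound preincubation.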
# VP16 counter = inhibits Gal4-VP16 luciferase reporter, ROR gamma counter-screen. Potency, µM (doses to about 53.6 µM), for inactives: top-dose activity, negative = inhibition, hits mostly inhibitors. hit rate 3.5% among 310,000. AID 2546. Drosophila S2 Gal4-VP16 UAS-luciferase, luminescence, 20 h;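 further: Gal4-VP16 expression switched on by copper sulfate through the metallothionein promoter; nearly all actives have a fitted effect of over 50% in size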
# TDP1 cell noCPT = qHTS for Inhibitors of human tyrosyl-DNA phosphodiesterase 1 (TDP1): qHTS in cells in absence of CPT. DT40 Tdp1-/- hTDP1 cells, no CPT, ATP luminescence, 48 h. Potency, µM (titrated, usually from 46.2 µM), without a hit: at the top dose activity change, negative = growth inhibition, usual class: inhibitors. hit rate 15% among 420,000. AID 686978, 2013; further: nearly all actives have a fitted effect of over 55% in size
#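 DT40 Tdp1-/-;hTDP1 cells, no CPT (DMSO vehicle only), 400 cells/well; compounds pin-transferred; ≥48 hr, 37 °C; CellTiter-Glo 30 min RT dark, luminescence read.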
# * = called active by the depositor; u = inconclusive; x = no result shown; [ ] = another dose, or the depositor's remark. The call rests on the fitted dose curve; in most records, active means well fitted curve in the direction sought with a large enough effect; inconclusive means small, poorly fitted or top-dose-only effect, or another doubt; inactive means no such curve, though single readings can be large; an effect the other way counts as inactive or inconclusive. On the % scale 0 is the no-effect control and ±100 the full control effect; potency means the concentration at half of the fitted maximal effect.
SMILES,RORgamma inh,TDP1 cell CPT,ELG1 DNA repair,12-LOX inh,VP16 counter,TDP1 cell noCPT
COc1cccc(-c2cc(C(F)(F)F)nc(NCCc3ccccc3)n2)c1,x,u,x,-15%,x,u
CN1[C@@H](CCC(=O)N2CCN(c3ccccn3)CC2)CNC(=O)[C@@H]2[C@H]1CCN2Cc1cccs1,x,x,x,65%,x,x
CC(C)Oc1cc(F)ccc1-c1cc(C(=O)Nc2cccc(C(F)(F)F)c2)[nH]n1,x,16µM*,x,-3%,x,u
CCOC(=O)c1ccc(NC(=O)CN2C(=O)NC3(CCOCC3)C2=O)cc1,x,x,x,11%,x,x
Cc1nn(Cc2ccccc2Cl)c(C)c1NC(=O)C1C2CCC(O2)C1C(=O)O (configuration not stated),34%,-18%,31%,-11%,-4%,u
CC(=O)N1c2ccc(S(=O)(=O)NCCC(=O)NCCc3ccc(Cl)cc3)cc2CC1C (configuration not stated),u,16µM*,-25%,-3%,-8%,u
COc1ccc2c(c1)OC[C@H]1[C@H]2N2C(=O)c3cc(Br)ccc3NC(=O)[C@@]2(C)[C@H]1c1ccccc1,x,-6%,-1%,x,x,u
O=C1C=CC(=O)N1c1cccc2cccnc12,x,16µM*,x,u,x,u
O=C(N/N=C/c1ccccn1)c1cc(-c2ccc(Cl)cc2)nc2ccccc12,0.4µM*,3.3µM*,u,-8%,0.71µM*,8.2µM*
CC(C)(C)CNC1(Cc2cc(CCO)on2)COC1,x,x,x,35%[176 µM],x,x
Cc1cc2cc3c(cc2nc1SCC(=O)Nc1ccccc1)CCC3,-4%,15µM*,-3%,-15%,-3%,13µM*
CCc1ccc(/C=N\NC(=O)c2ccc(Br)o2)s1,1.6µM*,u,u,7%,5µM*,23µM*
COc1ccc([N+](=O)[O-])cc1NC(=O)CSc1ccc2ccccc2c1,u,23µM*,-24%,u,u,u
O=C(CC(F)(F)F)NCCc1noc(-c2cccnc2)n1,x,x,x,39%,x,x
O=C(CCCc1ccccc1)Nc1ccnn1C1CCN(Cc2ccccc2F)CC1,3%,23µM*,u,0%,3%,21µM*
COc1ccc(C(=O)NCCSCc2ccccc2Cl)cc1OC,u,-12%,-15%,50µM*,5%,u
Nc1nnc(SCC(=O)Nc2sc3c(c2C(=O)c2ccccc2)CCCC3)s1,22µM*,u,-13%,-19%,u,16µM*
Cc1ccccc1NC(=O)c1ccc([N+](=O)[O-])o1,-23%,u,u,-10%,-14%,12µM*
CCCOC(=O)c1cc(-c2ccccc2)nc2ccccc12,x,x,x,11%,x,x
O=C1/C(=C/c2cccc(F)c2)C(c2ccccc2)Oc2ccccc21 (configuration not stated),x,x,x,-2%,x,x
Cc1cc(OCC(=O)N(C)C2CCCCC2)cc(C)c1Cl,41%,u,5%,-14%,7%[10 µM],21µM*
CCOC(=O)C1CCN(C(=O)c2cnn(-c3ccc(C)cc3)c2-n2cccc2)CC1,x,x,x,-1%,x,x
O=C(O)c1ccc(S(=O)(=O)N2CCC(c3nc(-c4ccccc4Cl)no3)CC2)cc1,-17%,-10%,-3%,29%,-5%,-1%
Cc1cc(Cl)c(S(=O)(=O)NC2CCCC2)cc1OCC(=O)NC1CCCCC1,-11%,26µM*,9.2µM*,0%,-26%,23µM*
COc1ccc(C(CC(=O)NCCc2ccc(OC)c(OC)c2)c2c[nH]c3ccccc23)c(OC)c1 (configuration not stated),x,x,x,43%,x,x

# Assay outcomes: PubChem BioAssay, National Center for Advancing Translational Sciences (NCATS)
